# FBA Mtb inh: inhibitors of M. tuberculosis fructose-bisphosphate aldolase | P9WQA3 | purified M. tuberculosis FBA, fluorescence read-out | inhibition, % at 1 µM | 360,000 compounds, 2.3% hits | AID 588726; in the data active = inhibition above about 27%;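 note: 0% = vehicle and 100% = reference inhibitor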
# Target sequence (P9WQA3 whole entry, looked up): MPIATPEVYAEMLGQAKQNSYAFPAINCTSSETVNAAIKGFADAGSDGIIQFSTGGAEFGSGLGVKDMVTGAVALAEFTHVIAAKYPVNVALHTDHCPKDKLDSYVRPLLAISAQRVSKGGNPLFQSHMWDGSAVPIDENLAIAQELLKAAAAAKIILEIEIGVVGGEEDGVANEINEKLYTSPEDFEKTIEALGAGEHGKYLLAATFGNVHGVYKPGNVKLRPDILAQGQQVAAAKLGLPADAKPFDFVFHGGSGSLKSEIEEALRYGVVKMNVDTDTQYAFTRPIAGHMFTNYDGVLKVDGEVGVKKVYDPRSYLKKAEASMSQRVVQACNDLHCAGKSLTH
# PrPC surface inh: inhibitors of human cell surface prion protein PrPC; 370,000 compounds, 0.43% hits; inhibition, % at 13.8 µM; P04156; TR-FRET read-out; in the data active = inhibition above about 24%; note: 0% = median of the test wells and 100% = reference compound wells
# PrP UTR inh: inhibition of PrP 5' UTR reporter expression. 340,000 compounds, 0.35% hits. inhibition, % (concentration not given with the values). cell-based PrP 5' UTR mRNA reporter, plate reader; in the data active = inhibition above about 52%; note: 0 = median of the neutral control wells
# Y pestis TopoI: blocks Yersinia pestis topoisomerase I activity; Y. pestis Topo-I cleavage product accumulation, plate reader; activity, % at 10 µM; 360,000 compounds, 0.064% hits; AID 504884; in the data active = activity above about 50%, passing the limit was not always enough; inconclusive = no clear call, values can overlap the other calls
# GDH-TPI inh: counter-screen for M. tuberculosis FBA inhibitors: GDH-TPI coupled enzymes. GDH-TPI coupled enzyme counterscreen, NADH absorbance. 360,000 compounds, 1.2% hits. inhibition, % at 4.8 µM. AID 588335; in the data active = inhibition above about 30%;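 note: 0% = DMSO wells and 100% = wells lacking the enzyme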
# Mtb hypoxia rep: reduces hypoxia-regulated biosensor signal in M. tuberculosis. M. tuberculosis hypoxia-regulated fluorescent reporter, fluorescence. 300,000 compounds, 0.1% hits. fluorescence inhibition, % (no concentration beside the values); in the data active = fluorescence inhibition mostly above about 23%, no sharp cut-off; inactive = mostly below about 17%
# * marks the source's active call; other numbers are inactive results; ? = inconclusive; . = no result shown; + = active, no number. Only some compounds are listed: those with a hit (about 3.8% of all), similar ones and a draw of the others.
SMILES,FBA Mtb inh,PrPC surface inh,PrP UTR inh,Y pestis TopoI,GDH-TPI inh,Mtb hypoxia rep
COc1cccc(C=Nn2c(-c3cc(C)[nH]n3)n[nH]c2=S)c1,.,.,.,.,.,-1
Cc1cccn2c(=O)c3cc(C(=O)NCCN4CCOCC4)c(=N)n(Cc4ccc(F)cc4)c3nc12,156*,11,-5,0,7,16
c1ccc(-c2ccc(-c3cn4c(n3)CCC4)cc2)cc1,158*,4,-44,24,0,.
CSCc1nc2scc(-c3ccccc3)c2c(=O)[nH]1,-2,-7,-3,-7,8,4
Cc1ccc(S(=O)(=O)c2c(N)n(CC3CCOC3)c3nc4ccccc4nc23)cc1 (stereo not drawn),+,1,-12,24,22,15
COc1ccc2c(CN3CCN(c4ccccc4OC)CC3)cc(=O)oc2c1,2,6,.,.,.,.
CCN1C(=NCc2ccco2)NC(c2cccc(F)c2)C(C(=O)OC)=C1C (stereo not drawn),.,.,.,.,.,-3
Cc1cccc(-c2nc(C#N)c(N3CCC(C)CC3)o2)c1,9,-5,.,15,0,-5
CCOC(=O)C(C)Sc1nc(-c2ccccc2)nc2ccc(F)cc12 (stereo not drawn),6,1,-16,7,-1,0
CCc1cc2c(nc1CC)CCN(CCC(C)=NOC(C)c1cc(-c3c(C)cc(C)cc3C)no1)C2 (stereo not drawn),.,.,.,.,.,11
CCOC(=O)C=c1sc(=Cc2ccc(C(=O)OC)cc2)c(=O)n1CC(=O)Nc1ccccc1,.,.,.,.,.,13
O=C1C2C(c3ccc(F)cc3)N3C(=O)N(c4cccc(Cl)c4)C(=O)[C@@]3(Cc3ccccc3)C2C(=O)N1C1CCCCC1 (stereo partly drawn),.,.,.,.,.,11
CN(C)c1ccc(NC(=O)C=Cc2ccccc2Cl)cc1,.,.,.,.,.,7
O=C1CCN(CCc2ccccc2)CCN1C(CSc1ccccc1)Cc1ccccc1 (stereo not drawn),.,.,.,.,.,-7
Cc1ccc(SC/C(O)=C(\C#N)c2nc3ccccc3s2)cc1,-1,-10,-21,-2,32*,.
COc1ccccc1C1CC(c2ccco2)=NN1c1ccccc1 (stereo not drawn),148*,-3,-25,-2,12,-4
CCOC(=O)NN=Cc1cccc(OC)c1OC/C=C/c1ccccc1,.,.,.,.,.,9
Cc1noc(/C=C/N(C)C)c1S(=O)(=O)N1CCCC(C(=O)NC2CCCCC2)C1 (stereo not drawn),-1,0,-6,23,58*,5
O=C(CCCN1C(=O)c2ccccc2C1=O)NC1CCCCCC1,0,0,-1,-2,3,.
COc1ccc(CCNC(=O)COC(=O)Cn2cnc3ccccc32)cc1OC,1,6,-10,-9,2,14
CCOC(=O)c1sc(=S)[nH]c1C,-3,22,-32,4,31*,.
CNS(=O)(=O)c1cccc(C(=O)OCC(=O)Nc2ccc(-c3nc4ccc(C)cc4s3)cc2)c1,29*,.,-17,4,23,14
CCn1c2ccccc2c2cc(/C=N/NC(=O)c3ccc(O)cc3)ccc21,15,9,-18,-1,36*,.
CCc1ccc(N=C2NC(=O)/C(=C/c3ccc(OCC(=O)O)cc3)S2)cc1,-2,-7,-15,0,40*,-7
O=C(N/N=C/c1sc(=O)[nH]c1-[n+]1ccccc1)c1ccccc1[O-],-5,-19,-7,0,55*,.
SMILES,FBA Mtb inh,PrPC surface inh,PrP UTR inh,Y pestis TopoI,GDH-TPI inh,Mtb hypoxia rep
N/C(=N\N=C\c1ccc2c(c1)OCO2)c1nonc1N,2,-4,-53,-2,32*,.
COc1cc(-c2nc(-c3ccc4c(c3)-c3ccccc3S4(=O)=O)c(-c3ccccc3)[nH]2)cc(OC)c1OC,10,8,-6,-5,11,-8
CC(=O)c1ccc(N2CCN(C(=O)CCCn3c(=S)[nH]c4cc5c(cc4c3=O)OCO5)CC2)cc1,0,9,-34,39,35*,-17
COc1ccc(Nc2nnc(SCC(=O)c3cc4ccccc4o3)s2)cc1,3,2,-44,3,37*,1
COc1ccccc1C=NNC(=O)NN=Cc1ccccc1OC,-2,-3,-23,18,31*,-2
CCOc1ccccc1N1C(=O)NC(=O)/C(=C/c2ccc3c4c(cccc24)CC3)C1=O,38*,4,-1,-10,24,4
COc1cc(/C=C2/NC(=O)N(Cc3ccccc3F)C2=O)cc(OC)c1O,1,-12,-23,-3,11,.
O=C(Nc1ccc(C(=O)O)cc1)/C(=C\C=C\c1ccccc1)NC(=O)c1ccccc1Cl,-4,-11,-2,8,56*,4
Cc1noc(/C=C/N(C)C)c1S(=O)(=O)N1CCCC(C(=O)Nc2ccccc2F)C1 (stereo not drawn),0,-7,3,-3,47*,1
Nc1ccc2nc(-c3ccccc3)sc2c1,+,8,49,5,26,-88
Cc1ccc(N(CC(=O)NN=Cc2cccc(Br)c2)S(C)(=O)=O)cc1,.,.,.,.,.,8
COc1cc(/C=N/NC(=O)C(Cc2c[nH]c3ccccc23)NC(=O)OCC(C)C)cc([N+](=O)[O-])c1O (stereo not drawn),-7,-20,-6,-7,33*,.
FC(F)(F)c1ccc2c(c1)N1CCCC1CN2 (stereo not drawn),4,-16,-22,-15,0,9
COc1cc(-c2n[nH]c(=S)n2N=Cc2cccn2C)cc(OC)c1OC,.,.,.,.,.,2
CC(=O)c1cccc(NC(=O)c2cc(-c3cccs3)on2)c1,3,4,4,-2,14,-18
Cc1ccc(N=c2oc3cc(O)ccc3cc2C(N)=O)cc1,+,-8,-20,-2,8,-93
O=C1c2ccccc2-c2nnc(-c3ccccc3)cc21,-3,-10,-39,-11,3,10
Cc1cc(C)n2nc(N)c(N=Nc3cccc(Cl)c3)c2n1,-8,-3,-11,-4,3,-1
N#C/C(=C\Nc1ccccc1O)c1nc2ccccc2o1,-1,-7,-39,2,33*,0
CN(C)c1ccc(C#Cc2ccc3cc(CCCO)oc(=O)c3c2)cc1,6,5,-35,-11,28,14
COc1ccc(OC)c(C=NNC(=O)c2cnccn2)c1,.,.,.,.,.,4
COc1cc2c3nnc(-c4ccc(F)cc4)c-3cn(Cc3cccc(F)c3)c2cc1OC,46*,.,-9,10,12,9
C#CCOCCOCCOCCNc1nc(N2CCN(C(=O)C(C)n3cc(CCCN=C(N)N)nn3)CC2)nc(N2CCN(C(=O)C(C(C)CC)n3cc(CCC(=O)O)nn3)CC2)n1 (stereo not drawn),.,.,.,.,.,12
CCN(CC)c1ccc2c(c1)oc(=O)c1c(Cl)cc(=O)oc12,4,.,4,3,35*,12
CC(C)NC(=S)N/N=C/c1cccs1,-5,7,-4,0,38*,.
CC1CN(C(C)CO)C(=O)Cc2cc(NC(=O)CCC(F)(F)F)ccc2OC1CN(C)Cc1ccc(-c2ccccc2)cc1 (stereo not drawn),.,.,.,.,.,8
O=C(Cn1c(=O)n(Cc2ccc(F)cc2)c(=O)c2ccccc21)NCC1CCCO1 (stereo not drawn),2,3,1,-10,-3,-5
C/C(=N\Nc1cccc(C(=O)O)c1)c1cc2ccccc2o1,-2,-7,-50,-13,48*,.

# Screens as filed in PubChem BioAssay.
